The results in this text go back to PubChem BioAssay (NCI).

The nature of test [1]: NCI Yeast Anticancer Drug Screen. Data for the rad50 strain (AID 155).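 Also: 0% = growth of vehicle-only cultures of the same strain.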 To be noted: S. cerevisiae rad50 strain growth inhibition; at 50.0 µM; hits give high values. The essentials:
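Inhibition values express reduced yeast growth in compound-treated cultures relative to vehicle-treated controls.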

A short description of test [2]: NCI Yeast Anticancer Drug Screen. Data for the mec2-1 strain (AID 157). Particulars: S. cerevisiae mec2-1 strain, at 50.0 µM, hits give high values. The essentials: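 Mutant yeast (mec2-1) grown with compound; growth inhibition relative to vehicle control reported.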
A short description of test [3]: NCI Yeast Anticancer Drug Screen. Data for the sgs1 mgt1 strain (AID 161).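 Also: 0% = growth of cultures given vehicle only.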 To be noted: S. cerevisiae sgs1 mgt1 strain, at 50.0 µM, hits give high values. The essentials:
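Compounds are added to genetically altered yeast, and growth is compared with cultures given vehicle alone to give percent inhibition.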

A short description of test [4]: NCI Yeast Anticancer Drug Screen. Data for the cln2 rad14 strain (AID 165).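 Also: 0% = growth equal to vehicle treated cultures.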 To be noted: S. cerevisiae cln2 rad14 strain, at 50.0 µM, hits give high values. The essentials:
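Readout is yeast growth inhibition versus vehicle-treated controls, using a strain with cln2 and rad14 alterations exposed to compound.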

Test [5] in a line: NCI Yeast Anticancer Drug Screen. Data for the bub3 strain (AID 167). Particulars: S. cerevisiae bub3 mutant strain, at 50.0 µM, hits give high values. Summed up: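 Steps: expose the mutant yeast strain to compound; grow alongside vehicle-treated cultures; measure growth; express inhibition against the vehicle cultures.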
Test [6] in a line: NCI Yeast Anticancer Drug Screen. Data for the mlh1 rad18 strain (AID 175). To be noted: S. cerevisiae mlh1 rad18 strain growth inhibition; at 50.0 µM; hits give high values. The essentials:
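Genetically defined yeast (DNA repair-deficient) exposed to compounds; growth inhibition determined relative to vehicle.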

Compounds without any hit were thinned out: in the full panel of roughly 79,000, 15% have a hit. A number with no mark means an inactive call. Calls of active or inactive are those of the source. Rule as the data show it: active = growth inhibition above about 70%; inactive = the rest.

On to `C[C@]12CC[C@H]3[C@@H](CC[C@H]4N(CCCl)CCC[C@]34C)[C@@H]1CC[C@@H]2O`, for which the growth inhibition in test [1] was 15.9%; in test [2], 15.9%; in test [3], 46.5%; in test [4], 14.8%; in test [5], 69.2%; in test [6] it was 76.3% (active).

Consider `CC(=O)O[C@H]1C(=O)[C@@]2(C)[C@H]([C@H](OC(=O)c3ccccc3)[C@@]3(O)C[C@H](O)C(C)=C1C3(C)C)[C@]1(OC(C)=O)CO[C@@H]1C[C@@H]2O`, for which the growth inhibition was 8.05% in test [1]; -10.9% in test [2]; 6% in test [3]; 8.35% in test [4]; 12.5% in test [5]; -0.15% in test [6].

Take `CC(Cl)CNC1c2ccccc2CC1O` (configuration not stated): the growth inhibition was -4.4% in test [1]; -7.8% in test [2]; -1.45% in test [3]; -18.6% in test [4]; -6.4% in test [5]; 5.45% in test [6].

Consider `Cc1ccc2c(c1)N(CCCl)c1c(ccc3ccccc13)S2`, for which the growth inhibition in test [1] is -6.55%; in test [2], -10%; in test [3] it was -6.55%; in test [4], -67.9%; in test [5] it was 22.2%; in test [6], -6.6%.

Take `C=C1[C@@H](C)[C@H]2[C@H](Cc3ccccc3)NC(=O)[C@]23OC(=O)/C=C/[C@H](O)CCC[C@@H](C)C/C=C/[C@H]3[C@@H]1O`: the growth inhibition in test [1] was 53.4%; in test [2] it was 25.8%; in test [3] it was 24.6%; in test [4], 39%; in test [5], 58.8%; in test [6], 58.5%.

With `CCOC(=O)c1c(SC)nc(-c2ccc(Cl)cc2)sc1=N`, the growth inhibition in test [1] is 18.4%; in test [2], 19.6%; in test [3] it was 24.8%; in test [4] it was 25.9%; in test [5], 28.1%; in test [6], -19.7%.

In the case of `O=C(CC(=O)C(F)(F)F)c1cccs1`, the growth inhibition in test [1] is -6.15%; in test [2], -11.6%; in test [3], 1.1%; in test [4], 12.3%; in test [5], 11.9%; in test [6] it was -13.1%.

As for `CC(C)(N)Cc1ccc(N)cc1`, the growth inhibition in test [1] was 15.2%; in test [2], -1.55%; in test [3], 7.15%; in test [4] it was 18.4%; in test [5] it was 2.5%; in test [6], 24.4%.

As for `C1CCC(N([P-]P([P-]N(C2CCCCC2)C2CCCCC2)N(C2CCCCC2)C2CCCCC2)C2CCCCC2)CC1.[C-]#[O+].[C-]#[O+].[C-]#[O+].[C-]#[O+].[C-]#[O+].[C-]#[O+].[Fe].[Fe]` (configuration not stated), the growth inhibition in test [1] was -20.7%; in test [2], -28.1%; in test [3] it was -23.2%; in test [4], -8.1%; in test [5], 2.2%; in test [6] it was -24.4%.

On to `CCCCP(CCCC)CCCC`, for which the growth inhibition was -10% in test [1]; 0.95% in test [2]; 4.15% in test [3]; 19.2% in test [4]; 51% in test [5]; 19.6% in test [6].

Regarding `CCCC/C=C/C=C/C=C/CCCCCCCC(=O)OCC(COC(=O)CCCCCCC/C=C/C1C=CC(CCCC)C(C(=O)O)C1C(=O)O)OC(=O)CCCCCCC/C=C/C=C/C=C/CCCC` (configuration not stated) (tested in a mixture with another compound), the growth inhibition in test [1] was -10.8%; in test [2], -20.1%; in test [3] it was 4.55%; in test [4], -3.85%; in test [5], 7.6%; in test [6] it was -0.45%.

Regarding `FC1(F)[Se]C2C3CCC(C3)C2C1(F)F` (configuration not stated), the growth inhibition was -30.9% in test [1]; -11.6% in test [2]; -3.6% in test [3]; -16.1% in test [4]; -0.15% in test [5]; -40.7% in test [6].

As for `Cc1nc2ccccc2c(=O)n1-c1ccccc1Cl`, the growth inhibition is 7.15% in test [1]; -4.65% in test [2]; -6.75% in test [3]; 12.9% in test [4]; 15.9% in test [5]; 9.8% in test [6].

Turning to `CNC(=O)Oc1cccc2c(OC3OC(CO)C(O)C(O)C3O)cccc12` (configuration not stated), the growth inhibition in test [1] is -25.5%; in test [2], 19.4%; in test [3] it was -12.8%; in test [4] it was -16.7%; in test [5], 2.05%; in test [6] it was -23.9%.

Take `N#CC(C#N)=Cc1cccc(F)c1`: the growth inhibition in test [1] is 37%; in test [2] it was 25.2%; in test [3] it was 19.4%; in test [4], 15.6%; in test [5] it was 20.2%; in test [6], 31.9%.

With `C=CCn1nnc(N)n1`, the growth inhibition is -11.8% in test [1]; 7.15% in test [2]; -21.8% in test [3]; 19.5% in test [4]; 8.35% in test [5]; -2.25% in test [6].

`Cc1ccc(S(=O)(=O)N/N=C(\CCN2CCCC2)CC(c2ccccc2)c2c(O)c3ccccc3oc2=O)cc1` (configuration not stated): the growth inhibition was 14.6% in test [1]; 9.1% in test [2]; 20.8% in test [3]; 21.8% in test [4]; 9.95% in test [5]; 17.6% in test [6].

Turning to `O=S1(=O)OCCOS(=O)(=O)C1(Cl)Cl`, the growth inhibition in test [1] was -32.6%; in test [2] it was -41.5%; in test [3], -18%; in test [4], -11.4%; in test [5] it was -31.6%; in test [6] it was -8.65%.

As to `C[CH2][Sn]([I])([CH2]C)[CH2]C`, the growth inhibition in test [1] was 96% (active); in test [2], 98% (active); in test [3], 97.1% (active); in test [4], 98.3% (active); in test [5], 98.1% (active); in test [6], 98.5% (active).

Take `NC(Cc1ccc2c(c1)OCO2)c1ccccc1` (configuration not stated): the growth inhibition was -0.1% in test [1]; 9.05% in test [2]; 3.25% in test [3]; -27.3% in test [4]; 0.45% in test [5]; 4.45% in test [6].

For the compound `O=[As](O)(O[As](=O)(O)c1ccccc1)c1ccccc1`, the growth inhibition is 24.4% in test [1]; 18.1% in test [2]; 17.1% in test [3]; 5% in test [4]; -0.05% in test [5]; 28.5% in test [6].

In the case of `CC(C)(C)OP(O)(=S)OC(C)(C)C`, the growth inhibition in test [1] is 14.5%; in test [2] it was 13.2%; in test [3] it was 15.8%; in test [4] it was 15.2%; in test [5], 16.1%; in test [6], 9.55%.

On to `COc1ccc2c(c1)c(CC(C)[N+](=O)[O-])c(C)n2Cc1ccccc1` (configuration not stated), for which the growth inhibition in test [1] is 6.5%; in test [2], 8.35%; in test [3] it was 5.65%; in test [4], -9.95%; in test [5] it was -3.3%; in test [6] it was 6.9%.

Consider `CCCCCCP(=O)(O)O.[Zn+2]`, for which the growth inhibition was -33.9% in test [1]; -21.8% in test [2]; -9.65% in test [3]; -9.9% in test [4]; -35.1% in test [5]; -8.75% in test [6].

On to `CCCCCCCCCCCC(=O)[O][Pb]([CH2]CCC)([CH2]CCC)[O]C(=O)CCCCCCCCCCC`, for which the growth inhibition in test [1] is 23.5%; in test [2] it was 4.05%; in test [3] it was 13.2%; in test [4] it was -3.15%; in test [5] it was 6.45%; in test [6], 23%.

`C=Cn1nnc(N)n1`: the growth inhibition is -4.9% in test [1]; -0.45% in test [2]; -16.7% in test [3]; 4.55% in test [4]; 17.1% in test [5]; 9.05% in test [6].

Regarding `O=P(O)(O)CCc1ccccc1`, the growth inhibition is -3.85% in test [1]; 1.5% in test [2]; -5.2% in test [3]; -15.8% in test [4]; -2.7% in test [5]; 7.7% in test [6].

Consider `CCC(=O)NCC1CCCN2CCCCC12` (configuration not stated), for which the growth inhibition in test [1] was -4.55%; in test [2] it was -8.35%; in test [3], -18.5%; in test [4], 2.65%; in test [5], 6.95%; in test [6] it was -22%.

In the case of `OC1CN=C2c3ccccc3C(O)(c3ccc(Cl)cc3)N2C1` (configuration not stated), the growth inhibition is 23.8% in test [1]; 22.1% in test [2]; 37.2% in test [3]; -1.9% in test [4]; 22.7% in test [5]; 37.5% in test [6].

For the compound `CC(C)C(C)(O)C#N` (configuration not stated), the growth inhibition in test [1] was 2.2%; in test [2], -2.1%; in test [3] it was 2.6%; in test [4], -23.4%; in test [5], 2.9%; in test [6], 17.9%.

Consider `C/C=C/CC1(CC)C(=O)NC(=O)NC1=O`, for which the growth inhibition in test [1] is 16.9%; in test [2] it was 10.9%; in test [3] it was 11.8%; in test [4], 16.6%; in test [5], 2%; in test [6], 8.1%.

On to `C=CCNC(=S)/N=C/c1c(O)[nH]c(=O)[nH]c1=O`, for which the growth inhibition in test [1] is -64.8%; in test [2], -50.4%; in test [3], -44.9%; in test [4], -47%; in test [5] it was -15.8%; in test [6] it was -44.1%.

As to `CCOC(=O)CC(Br)C(=O)CBr` (configuration not stated), the growth inhibition is -9.15% in test [1]; 11% in test [2]; 7.15% in test [3]; -17.8% in test [4]; 2.6% in test [5]; -9.6% in test [6].

As for `CC(C)c1cccc(C(C)C)c1NC(=O)/C(CC(=O)CC(c1ccccc1)c1c(O)c2ccccc2oc1=O)=N/O` (configuration not stated), the growth inhibition in test [1] was -45.5%; in test [2] it was 4.85%; in test [3] it was 19.1%; in test [4], -32.1%; in test [5] it was -15.8%; in test [6], 18.3%.

As to `COC(=O)CCP(CCC(=O)OC)c1ccccc1`, the growth inhibition in test [1] is -3.9%; in test [2] it was -11%; in test [3] it was -7.15%; in test [4] it was -10.7%; in test [5] it was -4.85%; in test [6] it was 1.1%.

`CCC12C=CCN3CCC4(C(=C(C(=O)OC)C1)Nc1ccccc14)[C@H]32` (some centres not stated): the growth inhibition in test [1] is 6.7%; in test [2], 6%; in test [3], 6%; in test [4] it was -8%; in test [5], 7.25%; in test [6], 0.8%.

As for `CC(C)(C)C1=C(Br)C(Br)(C(C)(C)C)OP1(=O)c1ccccc1` (configuration not stated), the growth inhibition in test [1] was 7.9%; in test [2] it was 8.55%; in test [3], -22.9%; in test [4], 5.75%; in test [5] it was -5%; in test [6] it was -27.5%.
